# Test results reported in PubChem BioAssay (EPA / NIEHS).
# “And” between values parts separate entries of the source, which are not always exact repeats. Equal entries are not always repeated. The source made the active and inactive calls. The calls were made as follows: active = hit-call score of the fitted dose curve at least 0.9, where 1 is the maximum; inactive = score below 0.9.
# Assay: IUF_NPC2a_radial_glia_migration_120hr: Leibniz Research Institute for Environmental Medicine (IUF) 120-hour Neural Progenitor Cell Migration Assay for Radial Glia Migration (NPC2a) (AID 2284298)
# Description: IUF_NPC2-5 is a cell-based, multiplexed assay that uses hNPC, a human primary neural progenitor cells, with measurements taken at 72 or 120 hours after chemical dosing in a 96-well plate. Human neural progenitor cells (hNPC) are generated from human fetal brain cortex at gestational week (GW) 16-19. In the neural progenitor cell migration and differentiation assay (NPC2-5), hNPCs grown as spheres are plated on an extracellular matrix and migrate and differentiate out of the sphere core. The processes radial glia migration, neuronal and oligodendrocyte migration as well as neuronal differentiation, neuronal morphology and oligodendrocyte differentiation are studied using automated phase contrast imaging and automated fluorescence imaging in combination with high content image analysis. In parallel, the cell viability is assessed using an alamar blue viability assay and the cytotoxicity using a lactate dehydrogenase dependent membrane integrity assay.IUF_NPC2a_radial_glia_migration_120hr is one of 12 assay components measured from the IUF_NPC2-5 assay. The migration distance of radial glia at 120 hr is assessed in um from the edge of the sphere core to the edge of the migration area based on fluorescent images of Hoechst-positive nuclei. With the identification of each nucleus position around the sphere core, migration-related parameters can be calculated. First, a nuclei density distribution is calculated for which an algorithm determines relatively more and less dense nuclei areas. This calculation identifies the sphere core by the densest nuclei area in the image. The algorithm further assumes that nuclei density decreases from the sphere core to the periphery. When the nuclei density hits a pre-defined threshold, the outer boundaries of the migration area are determined and the sphere itself is mapped out in a polynomial bounding box. Derived from this box, the size of the migration area and the migration distance are calculated for each well.Data from the IUF_NPC2a_radial_glia_migration_120hr component was analyzed at the endpoint IUF_NPC2a_ radial_glia_migration_120hr in the positive analysis fitting direction relative to DMSO as the negative control and baseline of activity. Using a type of migration reporter, gain or loss-of-signal activity can be used to understand developmental effects.
# Culture protocol: After the cell expansion period the cells are cultured for up to four weeks in which they are passaged every week as described in 3.6. Between one to three days after passaging spheres at a size of 0.3 mm are picked for the test method. For the assessment of neural progenitor cell migration and differentiation, the spheres are plated on poly-D-lysine/laminin coated 96-well flat bottom plates in differentiation medium (N2) to initiate migration and differentiation. Thereby one 0.3 mm big sphere is plated in the middle of a well. The differentiation medium consists of DMEM and Ham's F12 at a ratio of 3 to 1 supplemented with 1% N2 and 1% penicillin and streptomycin. Within 5 days NPCs radially migrate out of the sphere core and differentiate into radial glia cells (nestin positive), neurons (TUBB3 positive), oligodendrocytes (O4 positive) and astrocytes (GFAP positive). Cultivation during the test method is performed at 37C and 5% CO2 at a ph of 7.2-7.6.Exposure: 0.3 mm big hNPC are plated in the already prepared test conditions. Exposure starts at day 0 of differentiation and is continued over five days of differentiation until the experiment is terminated. Cells are fed with fresh medium at day 3 of differentiation. Therefore, half of the test condition solution (e.g. solvent control or compound dilution) is replaced by freshly prepared test condition solution.Test Method: Migration distance and cytotoxicity is determined after 72 hours based on brightfield images of each well. The assay is terminated by the assessment of cell viability and cytotoxicity as well as cell fixation after 120 h. […]
Compound,outcome,AC50
O=C(O)COc1ccc(Cl)cc1Cl,inactive,–
CNC(=O)CSP(=S)(OC)OC,inactive,–
CC1(C)C(C=C(Cl)Cl)C1C(=O)OC(C#N)c1ccc(F)c(Oc2ccccc2)c1 (stereo not drawn),inactive,–
O=S(=O)(O)C(F)(F)C(F)(F)C(F)(F)C(F)(F)C(F)(F)C(F)(F)C(F)(F)C(F)(F)F,–,79.3 µM (active) and 16 µM (active)
CC(C)N(C(=O)COc1nnc(C(F)(F)F)s1)c1ccc(F)cc1,inactive,–
O=C(O)C(F)(F)C(F)(F)C(F)(F)C(F)(F)C(F)(F)C(F)(F)C(F)(F)F,inactive,–
O=[N+]([O-])/N=C1\NCCN1Cc1ccc(Cl)nc1,inactive,–
COP(=O)(OC)OC=C(Cl)Cl,–,40 µM (active)
COP(=S)(OC)Oc1ccc([N+](=O)[O-])cc1,inactive,–
CC1(c2ccc(Oc3ccccc3)cc2)OC(=O)N(Nc2ccccc2)C1=O (stereo not drawn),–,5 µM (active)
CC[C@H](C)[C@H]1O[C@]2(C=C[C@@H]1C)C[C@@H]1C[C@@H](C/C=C(\C)[C@@H](O[C@H]3C[C@H](OC)[C@@H](O[C@H]4C[C@H](OC)[C@@H](O)[C@H](C)O4)[C@H](C)O3)[C@@H](C)/C=C/C=C3\CO[C@@H]4[C@H](O)C(C)=C[C@@H](C(=O)O1)[C@]34O)O2 (tested in a mixture with another compound),–,3.4 µM (active)
CCC(C)(C)C(=O)OC1=C(c2ccc(Cl)cc2Cl)C(=O)OC12CCCCC2,inactive,–
O=S1OCC2C(CO1)C1(Cl)C(Cl)=C(Cl)C2(Cl)C1(Cl)Cl (stereo not drawn),–,13.1 µM (active)
